Reference: PubChem BioAssay (Tox21)
Results filed as inconclusive are left out. A call without a number means that no potency is given here. Unmarked numbers belong to inactive results. Activity calls are given as the source filed them. Unless noted, the call rests on the fitted dose curve; in most records, active means well fitted curve in the direction sought with a large enough effect in the repeat runs; inconclusive means weak or mixed curves; inactive means no such curve, though single readings can be large; an effect the other way counts as inactive or inconclusive.

Legend:
[1] = qHTS assay to identify small molecule antagonists of the estrogen related receptor (ERR) signaling pathway - cell viability counter screen (AID 1224818);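 further: series mostly up to about 46 µM; viability measured after 17.5 h of compound exposure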
In short: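 Cytotoxicity check run alongside the ERR antagonist screen: cells exposed to test compounds 17.5 h at 37 C, viability taken as CellTiter-Fluor fluorescence intensity.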

[2] = qHTS assay to identify small molecule antagonists of the estrogen related receptor (ERR) signaling pathway (AID 1224819; further: nearly all actives have a fitted effect of over 50% in size; further: potency means the concentration at half of the fitted maximal effect)
In short: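 ERR reporter cells were plated at 2,000 cells/well and left 6 h at 37 C/5% CO2 before pin-tool transfer of compounds in DMSO. After 18 h at 37 C, One-Glo was added and luminescence was read 30 min later at room temperature.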

[3] = qHTS assay to identify small molecule agonists of the estrogen related receptor (ERR) signaling pathway (AID 1224820)
In short: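 An ERR cell line provided by NTP was seeded at 2,000 cells per well and allowed to settle for 6 h before compounds in DMSO were added. After 18 h at 37 C, luciferase activity was measured by One-Glo luminescence.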

[4] = qHTS assay to identify small molecule agonists of the estrogen related receptor signaling pathway with the pleiotropic PPARgamma coactivator (PGC) (AID 1224823)
In short: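 Compounds dissolved in DMSO are added by pin tool to PGC/ERR cells that have settled for 6 h, and incubation continues 18 h at 37 C. Reporter output is measured as One-Glo luminescence.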

[5] = tested on: estrogen-related receptor alpha (ERRalpha) with PGC-1alpha coactivator, human; experiment: qHTS assay to identify small molecule antagonists of the estrogen related receptor signaling pathway with the pleiotropic PPARgamma coactivator (PGC) (AID 1224821; calls by dose curve; further: nearly all actives have a fitted effect of over 50% in size; further: potency means the concentration at half of the fitted maximal effect)
In short: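 A PGC/ERR cell line supplied by NTP is seeded, allowed 6 h at 37 C, and treated with test compounds in DMSO for 18 h. Signal is then measured as luciferase luminescence using One-Glo.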

[6] = qHTS assay to identify small molecule antagonists of the estrogen related receptor signaling pathway with the pleiotropic PPARgamma coactivator (PGC) cell viability counter screen (AID 1224822; further: potency means the concentration at half of the fitted maximal effect;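 further: viability read after 17.5 h compound exposure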)
In short: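 Viable cell signal (CellTiter-Fluor, 30 min, 37 C/5% CO2) was measured in PGC/ERR cells after a 17.5 h compound incubation.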

SMILES	Potency [1]	Potency [2]	Potency [3]	Potency [4]	Potency [5]	Potency [6]
CCCN1CCc2cccc3c2[C@H]1Cc1ccc(O)c(O)c1-3	inactive	inactive	inactive	inactive		
CN1CCc2cc(O)cc3c2[C@H]1Cc1ccc(O)c(O)c1-3	inactive		inactive	inactive	inactive	
O=C1CC[C@@]2(O)C3Cc4ccc(O)c5c4C2(CCN3CC2CC2)[C@H]1O5 (some centres not stated)	inactive					inactive
COC(=O)[C@@H](N)CCCN=C(N)N[N+](=O)[O-]	inactive					inactive
O=S1(=O)N(CCN2CC=C(c3c[nH]c4cc(F)ccc34)CC2)c2cccc3c2N1CCC3		16.2 µM (active)	inactive	inactive	23.7 µM (active)	
c1ccc2cc(CC3=NCCN3)ccc2c1	inactive					inactive
NCCCP(=O)(O)O		inactive	inactive	inactive		
Nc1ccc(CCN2CCN(c3cccc(C(F)(F)F)c3)CC2)cc1		13.9 µM (active)	inactive	inactive	inactive	inactive
CNc1ccc2oc(C[C@H]3O[C@@]4(CC[C@H]3C)O[C@H]([C@H](C)C(=O)c3ccc[nH]3)[C@H](C)C[C@H]4C)nc2c1C(=O)O		2.37 µM (active)	inactive	inactive		9.44 µM (active)
CC[C@@H](C(N)=O)N1CCCC1=O	inactive					inactive
C[N+]1(C)CCN(c2ccccc2)CC1		inactive	inactive	inactive	inactive	inactive
